Experimental findings from PMC5540273 (PLoS ONE, 2017) are described below.
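Note: KINOMEscan kinase panel screen.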

In this assay the test system is T1, SNARK.
T1 construct: gene NUAK2
The following applies: concentration: 1 μM, replicates: in singlicate; n = 1.
For `Cc1cccc(-c2nc(-c3ccc(S(C)(=O)=O)cc3)sc2-c2ccncc2)c1`, the “%Inh” value is given as 2%. To `CN1c2ccc(CNc3ccc(F)cc3)cc2-c2c(cnn2C)S1(=O)=O` belongs 0%. Under `O=C1Cc2cc(Nc3nc(NCc4cccc(S(=O)(=O)C(F)(F)F)c4)ncc3C(F)(F)F)ccc2N1` stands 0%; under `COc1cc2c(cc1OC[C@@H](O)CO)ncc1c3ccc(C#N)cc3[nH]c21`, 89%; under `COc1ccc(S(=O)(=O)NC2CCN(c3cc(C)nc(Nc4cccc(C#N)c4)n3)CC2)cc1.O=C(O)C(F)(F)F` [GSK1653539], 0%. For `[2H]C([2H])(c1cccc(C(F)(F)F)c1C)n1ccn2c(=O)nc(N3CCOCC3)cc12` [GSK2336394], the “%Inh” value was determined as 0%. Turning to `Cc1cccc(-c2nc(Nc3ccc4ncsc4c3)c3ccccc3n2)n1` [GW867588], the “%Inh” value amounted to 6%.

With `COc1cc2ncn(-c3cc(OCc4sccc4Cl)c(C(N)=O)s3)c2cc1OC` [GSK448459], the “%Inh” value amounted to 80%. Under `CCc1ccnc(/C=C/c2n[nH]c3cc(Sc4ccccc4C(=O)NC)ccc23)c1` stands 10%. Under `C[C@@H](Oc1cc(-n2cnc3ccc(NC(=O)NC(C)(C)C)cc32)sc1C(N)=O)c1ccccc1Cl` [GSK346294] stands 21%. For the compound `COc1cc2c(cc1OCCN1CCN(C)CC1)ncc1c3ccc(C#N)cc3[nH]c21`, the “%Inh” value is 97.1%. Turning to `COCCNC(=O)c1ccc(-c2cc(C(=O)NC3CC3)cc(F)c2C)cc1` [GW868318], the “%Inh” value turned out to be 16%.
